# Results with a measured potency or affinity are listed apart. A number with no mark means an inactive call. No rule for the calls is given here.
# Test: cytotoxicity in OVCAR8 ovarian cancer cells, dose response, PAX8 project, cell-based, plate reader, dry powder samples (AID 743197)
# Conditions: series mostly up to 35 µM; activity change, negative = cytotoxicity: at the top concentration
row,SMILES,"activity change, negative = cytotoxicity"
1,C[C@@H]1CCCCO[C@@H](CN(C)Cc2ccc(C(F)(F)F)cc2)[C@@H](C)CN([C@@H](C)CO)C(=O)c2cc(NS(=O)(=O)c3ccc(F)cc3)ccc2O1,-0.838% [at 30 µM]
2,C[C@H](CO)N1C[C@H](C)[C@H](CN(C)S(=O)(=O)c2ccc(Cl)cc2)OCCCC[C@H](C)Oc2ccc(NS(=O)(=O)c3ccc(F)cc3)cc2C1=O,4.24%
3,Cc1noc(C)c1S(=O)(=O)N(C)C[C@@H]1OCCCC[C@H](C)Oc2ccc(NS(=O)(=O)c3ccc(Cl)cc3)cc2C(=O)N([C@H](C)CO)C[C@@H]1C,-8.7%
4,C[C@@H]1CCCCO[C@H](CN(C)Cc2ccc(Cl)c(Cl)c2)[C@H](C)CN([C@@H](C)CO)C(=O)c2cc(NC(=O)Nc3ccccc3)ccc2O1,12.4%
5,C[C@@H]1CCCCO[C@H](CN(C)Cc2ccc(C(F)(F)F)cc2)[C@H](C)CN([C@@H](C)CO)C(=O)c2cc(NS(=O)(=O)c3cccs3)ccc2O1,-3.25%
6,C[C@@H]1CN([C@H](C)CO)C(=O)Cc2cc(NC(=O)Nc3ccc(F)cc3)ccc2O[C@H]1CN(C)Cc1ccc(Cl)c(Cl)c1,8.01%
7,O=C(C[C@H]1CC[C@H]2[C@@H](COC[C@@H](O)CN2Cc2ccc(Oc3ccccc3)cc2)O1)N1CCCCC1,-19.4%
8,C[C@@H]1CN([C@H](C)CO)S(=O)(=O)c2ccc(C#CC3CCCC3)cc2O[C@@H]1CN(C)C(=O)Cc1ccncc1,6.96%
9,COc1ccc(NC(=O)Nc2ccc3c(c2)CC(=O)N([C@H](C)CO)C[C@@H](C)[C@@H](CN(C)Cc2ccc(Oc4ccccc4)cc2)O3)cc1,2.76%

# From PubChem BioAssay
